Here are results for 33 compounds from PubChem BioAssay (NCI).

What all share (assay): NCI-60 one-dose screen, 48 h (100 = growth as untreated, 0 = no growth, -100 = all killed)
Holding throughout (conditions): 10 µM unless noted

Experiment [1] relates to BT-549 breast.
The test system of experiment [2] is MDA-MB-435 melanoma.
In experiment [3] the test system is SW-620 colon.
The test system of experiment [4] is MCF7 breast.
The test system of experiment [5] is HCT-116 colon.
The test system of experiment [6] is HCC-2998 colon.
The subject of experiment [7] is KM12 colon.

The panel holds about 83,000 compounds, 20% with a hit somewhere; the sample as a whole holds those more often.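 Assay: single dose, 48 h. Readout: percent growth (0 = no net growth; negative = cell death). Active: <10.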 Values without a mark were called inactive. Active and inactive are the calls of the source.

With `C/C=C(/C(=C/C)c1ccc(O)cc1)c1ccc(O)cc1`, the growth in experiment [1] was 40.7%; in experiment [2] it was -40.2% (active); in experiment [3], 25.6%; in experiment [4], 20.6%; in experiment [5] it was 27%; in experiment [6] it was 61.7%. In addition, in experiment [7], the growth is 20.3%.
For `c1ccc(COc2ccc(Nc3ncnc4c3cnn4-c3ccccc3)cc2)cc1`, the growth in experiment [1] was 106%; in experiment [2] it was 90.1%; in experiment [3] it was 98.7%; in experiment [4] it was 101%; in experiment [5] it was 106%; in experiment [6], 108%. Besides, the growth in experiment [7] was 98.2%.
In the case of `COc1ccc(N2CCN(CC(=O)N3CCN(c4nnc(-c5ccccc5)c(-c5ccccc5)n4)CC3)CC2)cc1`, the growth was 47.8% in experiment [1]; 45.2% in experiment [2]; 54.6% in experiment [3]; 36.4% in experiment [4]; 29.5% in experiment [5]; 62.4% in experiment [6]. Besides, the growth in experiment [7] is 37.2%.
For the compound `CC(=O)Nc1cc2c3c(cccc3c1)-c1ccccc1-2`, the growth is 64.7% in experiment [1]; 68.4% in experiment [2]; 96.9% in experiment [4]; 95.9% in experiment [5]; 87.8% in experiment [6]; 51.1% in experiment [7].
With `Fc1ccccc1C1c2ccccc2-c2nccn21` (configuration not stated), the growth was 106% in experiment [1]; 108% in experiment [2]; 107% in experiment [3]; 101% in experiment [4]; 90.1% in experiment [5]; 103% in experiment [6]. Further, the growth in experiment [7] was 93.8%.
For the compound `COc1ccc(OC)c2c1CCC1(C2)NC(=O)NC1=O` (configuration not stated), the growth in experiment [1] is 114%; in experiment [2], 95.9%; in experiment [3], 103%; in experiment [4], 92.4%; in experiment [5], 107%; in experiment [6], 106%.
For `O=C(c1ccc(N2CCOCC2)cc1[N+](=O)[O-])N1CCOCC1`, the growth is 104% in experiment [1]; -32.2% (active) in experiment [2]; 93.1% in experiment [3]; 127% in experiment [4]; 107% in experiment [5]; 108% in experiment [6]. For the same compound, in experiment [7], the growth was 121%.
As for `Cc1cc(-c2ccccc2)cc(C)n1`, the growth in experiment [1] was 113%; in experiment [2] it was 105%; in experiment [3], 109%; in experiment [4], 93.5%; in experiment [5], 104%; in experiment [6] it was 107%. Moreover, the growth in experiment [7] is 112%.
Consider `COc1ccc(OC)c(CCn2cncc2-c2c[nH]c3cc(Br)ccc23)c1`, for which the growth in experiment [1] was 14.1%; in experiment [3], 33.7%; in experiment [4] it was 17.2%; in experiment [5], 23.6%; in experiment [6] it was 69.6%; in experiment [7], 41.7%.
Consider `N#Cc1ccccc1C#Cc1ccccc1C#Cc1ccc(OCCCCCCOc2ccc(C#Cc3ccccc3C#Cc3ccccc3C#N)cc2)cc1`, for which the growth in experiment [1] is 112%; in experiment [2] it was 107%; in experiment [4], 78.6%; in experiment [5], 91.8%; in experiment [6], 107%; in experiment [7], 105%.
Regarding `CC(C)=CCCC(C)c1ccc(C)c2c1OCN(CC1CCNCC1)C2` (configuration not stated), the growth is 55.8% in experiment [1]; 14.7% in experiment [2]; 28% in experiment [3]; 36.6% in experiment [4]; -37.2% (active) in experiment [5]; -82.1% (active) in experiment [6]. The growth in experiment [7] is 38.4%.
For the compound `Cc1ccccc1NC(=O)N/C(N)=N/c1nc2ccccc2s1`, the growth in experiment [1] was -2.9% (active); in experiment [2], -11.4% (active); in experiment [3], 25.8%; in experiment [4] it was 19%; in experiment [5] it was 10.2%; in experiment [6] it was 17.2%. For the same compound, the growth in experiment [7] is 14.9%.
Consider `CCn1cnc(C[C@H](NC(=O)[C@H](CCCCNC(=O)Nc2cc(C(F)(F)F)cc(C(F)(F)F)c2)NC(=O)Nc2cc(C(F)(F)F)cc(C(F)(F)F)c2)C(=O)OC)c1`, for which the growth in experiment [1] is -35.3% [100 µM] (active); in experiment [2] it was -65.4% [100 µM] (active); in experiment [3], -40.9% [100 µM] (active); in experiment [4] it was -47% [100 µM] (active); in experiment [5] it was -100% [100 µM] (active); in experiment [6], -20.8% [100 µM] (active). Also, in experiment [7], the growth is -43% [100 µM] (active).
As to `CCCCCCCCCCNCCSS(=O)(=O)O`, the growth was 113% in experiment [1]; 62.4% in experiment [2]; 81.8% in experiment [3]; 19.2% in experiment [4]; 52.9% in experiment [5]; 76.4% in experiment [6]. Also, the growth in experiment [7] was 4.36% (active).
Turning to `COc1ccc(/C=C2/SC(=Nc3c(C)nn(-c4ccccc4)c3N)NC2=O)cc1`, the growth in experiment [1] was 26.8%; in experiment [2], -38.9% (active); in experiment [4], 8.99% (active); in experiment [5], 16.8%; in experiment [6] it was 53.5%; in experiment [7], 28.6%.
In the case of `CCOC(=O)C(C(=O)OCC)C1CCCCC1`, the growth in experiment [1] was 104%; in experiment [2], 101%; in experiment [3] it was 104%; in experiment [4], 98.6%; in experiment [5], 104%; in experiment [6], 111%. The growth in experiment [7] was 105%.
On to `C[C@H]1O[C@@H](O[C@H]2[C@@H](O)C[C@H](O[C@H]3[C@@H](O)C[C@H](O[C@H]4CC[C@]5(C)C6C[C@@H](O)[C@]7(C)[C@@H](C8=CC(=O)OC8)CC[C@]7(O)C6CC[C@@H]5C4)O[C@@H]3C)O[C@@H]2C)C[C@H](O)[C@@H]1O` (some centres not stated), for which the growth in experiment [1] is -89.6% (active); in experiment [2] it was -100% (active); in experiment [3] it was -97.9% (active); in experiment [4] it was -26.5% (active); in experiment [5], -88.7% (active); in experiment [6] it was -79.1% (active). Moreover, in experiment [7], the growth is -100% (active).
Take `COc1ccc(C2=NN(C(C)=O)C(c3c(C)nn(-c4ccccc4)c3N3CCOCC3)C2)cc1` (configuration not stated): the growth in experiment [1] was 77%; in experiment [3], 96.6%; in experiment [4], 91.7%; in experiment [5], 82.3%; in experiment [6], 102%; in experiment [7], 100%.
As to `C=C1CC[C@@H]2[C@](C)(COC(C)=O)[C@H](OC(C)=O)CC[C@@]2(C)[C@@H]1CC(NCc1ccccc1)C1=CCOC1=O` (some centres not stated), the growth in experiment [1] is 28.1%; in experiment [2], 27.9%; in experiment [3], 47.3%; in experiment [4] it was 29.8%; in experiment [5], 42.3%; in experiment [6], 93.7%. Moreover, the growth in experiment [7] was 39.1%.
Turning to `C=C1CCC2C3(C)COC(c4ccccc4)OC3CCC2(C)C1C/C=C1/C(=O)OCC1OC(C)=O` (configuration not stated), the growth is 103% in experiment [1]; 88.6% in experiment [2]; 41.4% in experiment [3]; 24.9% in experiment [4]; 24.9% in experiment [5]; 107% in experiment [6]. Further, the growth in experiment [7] was 84.4%.
As to `CCSc1ncc(Br)c(Sc2nc(N)nc3nc[nH]c23)n1`, the growth was 65.3% in experiment [1]; 37.7% in experiment [2]; 91.4% in experiment [3]; 47% in experiment [4]; 36.8% in experiment [5]; 41.4% in experiment [6]. Besides, the growth in experiment [7] is 79%.
As to `O=C(N/N=C/c1cccc([N+](=O)[O-])c1)c1ccc(Br)o1`, the growth in experiment [1] is 103%; in experiment [2] it was 106%; in experiment [3], 116%; in experiment [4], 78.1%; in experiment [5], 100%; in experiment [6], 87.2%. For the same compound, the growth in experiment [7] was 109%.
As for `CC1CN(/N=C/c2ccc([N+](=O)[O-])o2)C(=N)O1` (configuration not stated), the growth in experiment [1] is 117%; in experiment [3], 98.2%; in experiment [4], 84.8%; in experiment [5] it was 95.6%; in experiment [6], 98.3%; in experiment [7], 91.7%.
With `c1ccc(-c2nc(Nc3nccnn3)c3ccccc3n2)cc1`, the growth is 99.1% in experiment [1]; 101% in experiment [2]; 97.9% in experiment [3]; 75% in experiment [4]; 100% in experiment [5]; 106% in experiment [6]. In experiment [7], the growth is 97.8%.
Turning to `C/C(=C\CCc1ccoc1)CC/C=C(\C)CCCNc1ccc(F)cc1`, the growth in experiment [1] is 97.1%; in experiment [2] it was 99.2%; in experiment [3], 90.6%; in experiment [4], 92.8%; in experiment [5], 85.2%; in experiment [6], 111%. The growth in experiment [7] is 96.3%.
As to `CN(C)CCCNc1nn2c(=O)c3ccccc3nc2c2ccccc12`, the growth was 75.6% in experiment [1]; 74.7% in experiment [2]; 57.9% in experiment [3]; 26.7% in experiment [4]; 25.2% in experiment [5]; 70.6% in experiment [6]. Moreover, in experiment [7], the growth was 66.1%.
Take `C[C@@H]1CN(c2nc3c(cc2F)c(=O)c(C(=O)O)cn3C(C)(C)C)C[C@H](C)N1`: the growth was 107% in experiment [1]; 107% in experiment [2]; 100% in experiment [3]; 113% in experiment [4]; 92.2% in experiment [5]; 98.1% in experiment [6]. For the same compound, in experiment [7], the growth is 98.5%.
Take `N#CC1c2ccccc2C=CN1C(=O)N(c1ccccc1)c1ccccc1` (configuration not stated): the growth was 74.1% in experiment [1]; 58.7% in experiment [2]; 21.8% in experiment [3]; 49.9% in experiment [4]; 26.5% in experiment [5]; 96.8% in experiment [6]. In experiment [7], the growth is 102%.
As to `CCSc1nc(-c2ccc(F)cc2)c(C#N)c(=O)[nH]1`, the growth in experiment [1] is 105%; in experiment [3] it was 107%; in experiment [4] it was 102%; in experiment [5] it was 109%; in experiment [6], 99.8%; in experiment [7], 100%.
In the case of `O=C1OC(Oc2ccccc2)(c2ccccc2)c2ccccc21` (configuration not stated), the growth in experiment [1] was 102%; in experiment [2], 102%; in experiment [3] it was 106%; in experiment [4], 117%; in experiment [5], 102%; in experiment [6] it was 104%. The growth in experiment [7] is 93.3%.
In the case of `CCNCCCn1c2c(c3ccc(F)cc3c1=O)C(=O)c1cc(OC)cnc1-2`, the growth in experiment [1] was -22.7% (active); in experiment [2] it was 1.77% (active); in experiment [3] it was -16.1% (active); in experiment [4], -4.74% (active); in experiment [5] it was -62.1% (active); in experiment [6] it was -56.1% (active). Further, the growth in experiment [7] is 1.84% (active).
As to `CC(=O)N1N=C(c2ccc(Nc3ccnc4cc(Cl)ccc34)cc2)CC1c1ccc(Cl)cc1` (configuration not stated), the growth in experiment [1] was 54.7%; in experiment [2] it was 6.15% (active); in experiment [3], 63.1%; in experiment [4], 25.6%; in experiment [5] it was 55.6%; in experiment [6], 44.4%. Further, the growth in experiment [7] is 36.5%.
As for `COc1cccc(/C=N/Nc2nc3ccccc3s2)c1OC`, the growth was 78.5% in experiment [1]; 91.5% in experiment [2]; 96.7% in experiment [3]; 63.2% in experiment [4]; 42.5% in experiment [5]; 70.5% in experiment [7].
